Test results published in PubChem BioAssay (NCATS).
Records with an inconclusive call do not appear. The source made the active and inactive calls. The call rests on the fitted dose curve; in most records, active means well fitted inhibition curve with a large enough effect; inconclusive means small, poorly fitted or top-dose-only effect; inactive means flat fitted curve, though single readings scatter.

What was measured:
Experiment in all cases: qHTS profiling for inhibitors of Plasmodium falciparum proliferation (AID 504749); further: nearly all actives have a fitted effect of over 60% in size
Conditions in all cases: P. falciparum in erythrocytes, SYBR Green DNA, 72 h; series mostly up to 28.7 µM
AA1029 = system: AA1029
Method in brief: (§1)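 In a 72 h erythrocytic culture (37 C, humidified, 5% CO2) at 2.5% hematocrit and 0.3% starting parasitemia, compounds were tested; SYBR Green I in detergent lysis buffer stained parasite DNA overnight.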

AS120 = system: AS120
Method in brief: as §1

ATS189 = system: ATS189
Method in brief: as §1

ATS95 = system: ATS95
Method in brief: as §1

C2A = system: C2A
Method in brief: as §1

CP185 = system: CP185
Method in brief: as §1

CP191 = system: CP191
Method in brief: as §1

CP192 = system: CP192
Method in brief: as §1

CP194 = system: CP194
Method in brief: as §1

CP201 = system: CP201
Method in brief: as §1

CP211 = system: CP211
Method in brief: as §1

CP217 = system: CP217
Method in brief: as §1

CP237 = system: CP237
Method in brief: as §1

CP238 = system: CP238
Method in brief: as §1

CP247 = system: CP247
Method in brief: as §1

CP250 = system: CP250
Method in brief: as §1

CP252 = system: CP252
Method in brief: as §1

CP256 = system: CP256
Method in brief: as §1

CP215 = system: CP215
Method in brief: as §1

CP203 = system: CP203
Method in brief: as §1

Measured: Potency
Potency means the concentration at half of the fitted maximal effect.

O=C(O)CN(CCN(CC(=O)O)CC(=O)O)CC(=O)O
not listed: CP215 | CP203
inactive: all other assays above

CC1=CCC(C(C)(C)O)CC1 (stereo unspecified)
not listed: CP203
inactive: all other assays above

COC(C(=O)C(O)C(C)O)C1Cc2cc3cc(OC4CC(OC5CC(O)C(O)C(C)O5)C(O)C(C)O4)c(C)c(O)c3c(O)c2C(=O)C1OC1CC(OC2CC(OC3CC(C)(O)C(O)C(C)O3)C(O)C(C)O2)C(O)C(C)O1 (stereo unspecified)
active: AA1029 0.141 µM | AS120 0.112 µM | ATS189 0.282 µM | ATS95 0.178 µM | C2A 0.251 µM | CP185 0.251 µM | CP191 0.224 µM | CP192 3.01 µM | CP194 3.01 µM | CP201 2.69 µM | CP211 2.69 µM | CP215 2.39 µM | CP217 0.282 µM | CP237 0.1 µM | CP238 0.251 µM | CP250 0.251 µM | CP252 0.251 µM | CP256 0.316 µM

O=S(=O)(O)O
not listed: CP215 | CP203
inactive: all other assays above

CC1(C)S[C@@H]2[C@H](NC(=O)[C@@H](NC(=O)N3CCNC3=O)c3ccccc3)C(=O)N2[C@H]1C(=O)O
not listed: CP203
inactive: all other assays above

C=CCSSSCC=C
not listed: CP203
inactive: all other assays above

CCCCCCCCCCCC[n+]1ccc2ccccc2c1
active: AA1029 1.26 µM | AS120 1.41 µM | ATS189 1 µM | ATS95 2 µM | C2A 0.708 µM | CP185 0.562 µM | CP191 0.562 µM | CP192 0.601 µM | CP194 1.2 µM | CP201 1.69 µM | CP211 0.675 µM | CP215 1.07 µM | CP217 0.891 µM | CP237 0.631 µM | CP238 0.631 µM | CP247 0.891 µM | CP250 1.12 µM | CP252 0.708 µM | CP256 0.562 µM

Cc1c(C)c2c(c(C)c1O)CC[C@@](C)(CCC[C@H](C)CCC[C@H](C)CCCC(C)C)O2
not listed: CP203
inactive: all other assays above

CC1=C(/C=C/C(C)=C/C=C/C(C)=C/C=C/C=C(C)/C=C/C=C(C)/C=C/C2=C(C)CCCC2(C)C)C(C)(C)CCC1
not listed: CP203
inactive: all other assays above

COC(=O)CCC(=O)CN
not listed: CP194
inactive: all other assays above

CCOc1ccc2c(c1)C(C)=CC(C)(C)N2
not listed: CP215 | CP203
inactive: all other assays above

COC(=O)[C@H]1[C@H]2C[C@@H]3c4[nH]c5ccccc5c4CCN3C[C@H]2C[C@@H](OC(=O)c2cc(OC)c(OC)c(OC)c2)[C@@H]1OC
active: AA1029 0.282 µM | AS120 0.199 µM | ATS189 0.708 µM | ATS95 0.398 µM | C2A 0.282 µM | CP185 0.398 µM | CP191 0.398 µM | CP192 0.338 µM | CP194 0.536 µM | CP201 0.849 µM | CP211 0.601 µM | CP215 0.757 µM | CP217 0.355 µM | CP237 0.126 µM | CP238 0.355 µM | CP247 0.398 µM | CP250 0.447 µM | CP252 0.398 µM | CP256 0.398 µM

CC[C@@]1(O)C(=O)OCc2c1cc1n(c2=O)Cc2cc3c([N+](=O)[O-])cccc3nc2-1
active: AA1029 7.08 µM | AS120 5.01 µM | ATS189 7.94 µM | ATS95 5.01 µM | C2A 7.94 µM | CP185 8.91 µM | CP191 11.2 µM | CP194 12 µM | CP215 13.5 µM | CP217 10 µM | CP237 3.98 µM | CP238 8.91 µM | CP247 11.2 µM | CP250 12.6 µM | CP256 11.2 µM

O=S(=O)(O)c1ccc2c(N=Nc3ccc(S(=O)(=O)O)c4ccccc34)c(O)c(S(=O)(=O)O)cc2c1
not listed: ATS95 | CP215
inactive: all other assays above

O=C1CSC2(CCN(CCCN3c4ccccc4Sc4ccc(Cl)cc43)CC2)N1
inactive: C2A | CP185 | CP238 | CP250 | CP256

CCOC(=O)C1=C(C)NC(C)=C(C(=O)OCC)C1c1ccccc1C=CC(=O)OC(C)(C)C
active: AA1029 8.91 µM | AS120 8.91 µM | ATS95 10 µM | CP185 11.2 µM | CP191 8.91 µM | CP192 12 µM | CP194 15.1 µM | CP203 19 µM | CP211 15.1 µM | CP215 16.9 µM | CP217 10 µM | CP237 8.91 µM | CP238 10 µM | CP252 10 µM
inactive: C2A | CP256

CN(C)CCCN1c2ccccc2C(C)(C)c2ccccc21
inactive: C2A | CP185 | CP192 | CP201 | CP211 | CP215 | CP217 | CP252
active: ATS95 8.91 µM

CC(C)=O
not listed: ATS95 | CP256
inactive: all other assays above

CN=C(NC#N)Nc1ccc(C2=NNC(=O)C[C@@H]2C)cc1
not listed: CP192 | CP194 | CP201 | CP211 | CP215 | CP203
inactive: all other assays above

O=S(=O)(O)c1cc(O)c2c(N=Nc3ccc(Nc4ccccc4)c4c(S(=O)(=O)O)cccc34)cc(S(=O)(=O)O)cc2c1
inactive: AA1029 | ATS189 | ATS95 | C2A | CP203 | CP237 | CP238

CCOC(=O)C1=CC2(CC)CCCN3CCc4c(n1c1ccccc41)C32 (stereo unspecified)
active: AA1029 11.2 µM | AS120 11.2 µM | ATS189 8.91 µM | ATS95 11.2 µM | C2A 10 µM | CP185 8.91 µM | CP191 8.91 µM | CP217 11.2 µM | CP238 8.91 µM | CP252 11.2 µM | CP256 6.31 µM

CCCCCCOc1ccc(C(=N)N(CCCC)CCCC)c2ccccc12
active: ATS189 10 µM | C2A 11.2 µM | CP185 10 µM | CP191 4.47 µM | CP192 19 µM | CP201 16.9 µM | CP217 7.94 µM | CP237 11.2 µM | CP247 10 µM | CP250 8.91 µM | CP252 10 µM

O=CCCCC=O
not listed: ATS189
inactive: all other assays above

O=C(O)c1cc(=O)c2c3nc4ccccc4oc-3cc(=O)c2[nH]1
active: CP237 2.82 µM
not listed: AS120
inactive: all other assays above

CCCCCC(CC)COC(=O)CC(C(=O)OCC(CC)CCCC)S(=O)(=O)O (stereo unspecified)
active: CP247 11.2 µM
not listed: CP192 | CP194 | CP201 | CP211 | CP215 | CP203
inactive: all other assays above

CCCCC(CC)COC(=O)CC(C(=O)OCC(CC)CCCC)S(=O)(=O)O (stereo unspecified)
inactive: CP192 | CP194 | CP201 | CP203 | CP211 | CP215

Clc1cc(Cl)c(OCC#CI)cc1Cl
active: AA1029 12.6 µM | C2A 8.91 µM | CP247 7.08 µM | CP250 11.2 µM
inactive: CP192

O=C(Nc1cccc(C(F)(F)F)c1)c1cc(Br)cc(Br)c1O
active: AS120 12.6 µM | CP211 12 µM | CP215 12 µM | CP217 8.91 µM | CP247 8.91 µM

C#C[C@]1(O)CC[C@H]2[C@@H]3CCC4=CCCC[C@@H]4[C@H]3C(=C)C[C@@]21CC
active: CP191 10 µM
inactive: C2A | CP192 | CP194 | CP201 | CP203 | CP211 | CP215 | CP237

CC(Cc1ccc(O)c(O)c1)C(C)Cc1ccc(O)c(O)c1 (stereo unspecified)
not listed: AS120 | CP237 | CP215 | CP203
inactive: all other assays above

O=C(Nc1ccc(Br)cc1)c1cc(Br)c(Br)s1
active: CP203 16.9 µM
inactive: CP250

CCOc1ccc(N=Nc2ccc(N)cc2N)cc1
not listed: ATS189 | CP247 | CP203
inactive: all other assays above

Cc1c(C)c2c(c(C)c1O)CC[C@@](C)(CCC[C@@H](C)CCC[C@@H](C)CCCC(C)C)O2
not listed: AS120 | CP203
inactive: all other assays above

C=C1C(=CC=C2CCC[C@@]3(C)[C@@H]2CC[C@H]3[C@H](C)CCCC(C)C)C[C@@H](O)C[C@@H]1O
active: C2A 10 µM | CP191 11.2 µM
inactive: AA1029 | CP192 | CP194 | CP201 | CP203 | CP211 | CP215

CN1C(=O)CN2CCc3ccccc3C2c2cc(Cl)ccc21 (stereo unspecified)
not listed: AS120 | CP217 | CP237 | CP203
inactive: all other assays above

CCCCC(=O)O[C@]1(C(=O)CO)[C@H](C)C[C@H]2[C@@H]3CCC4=CC(=O)C=C[C@]4(C)[C@@]3(F)[C@@H](O)C[C@@]21C
not listed: AS120 | CP203
inactive: all other assays above

CC(=O)Oc1cc(C)c(OC(C)=O)c2ccccc12
active: AS120 10 µM | C2A 11.2 µM | CP192 10.7 µM | CP250 7.94 µM | CP256 10 µM

CCN(CC)CCOc1ccc(-c2nc3cc(Cl)ccc3s2)cc1
not listed: AA1029 | ATS95 | C2A | CP191 | CP237 | CP247 | CP203
inactive: all other assays above

NC(=O)c1ncn(C2OC(CO)C(O)C2O)n1 (stereo unspecified)
not listed: C2A | CP203
inactive: all other assays above

COc1cc(-c2ccc(-[n+]3nc(-c4ccccc4)nn3-c3ccc([N+](=O)[O-])cc3)c(OC)c2)ccc1-[n+]1nc(-c2ccccc2)nn1-c1ccc([N+](=O)[O-])cc1
active: AA1029 11.2 µM | C2A 11.2 µM | CP185 10 µM | CP191 11.2 µM | CP192 19 µM | CP201 16.9 µM | CP211 13.5 µM | CP247 11.2 µM | CP252 8.91 µM

COC(=O)[C@H]1[C@H]2CC3c4[nH]c5ccccc5c4CCN3C[C@@H]2CC[C@@H]1O (stereo partly specified)
not listed: CP192 | CP194 | CP201 | CP211 | CP215 | CP203
inactive: all other assays above

CC1=C(/C=C/C(C)=C/C=C/C(C)=C/CO)C(C)(C)CCC1
active: CP217 10 µM | CP252 10 µM
inactive: CP192 | CP194 | CP201 | CP211
